AF4-AF9 inh: blocks AF4 peptide binding to human AF9; P42568; AlphaScreen, biotin-AF4 peptide binding to FLAG-AF9; inhibition, % at 10 µM; 0.47% of 350,000 active; AID 651704;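 active = every replicate reaching a set inhibition limit, whatever the replicate mean, cut at about 25% in these data; inconclusive = mean inhibition reaches that limit but some replicates miss it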;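 also: 0% = plate neutral control median and 100% = total signal loss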
Target sequence (P42568 whole entry, looked up): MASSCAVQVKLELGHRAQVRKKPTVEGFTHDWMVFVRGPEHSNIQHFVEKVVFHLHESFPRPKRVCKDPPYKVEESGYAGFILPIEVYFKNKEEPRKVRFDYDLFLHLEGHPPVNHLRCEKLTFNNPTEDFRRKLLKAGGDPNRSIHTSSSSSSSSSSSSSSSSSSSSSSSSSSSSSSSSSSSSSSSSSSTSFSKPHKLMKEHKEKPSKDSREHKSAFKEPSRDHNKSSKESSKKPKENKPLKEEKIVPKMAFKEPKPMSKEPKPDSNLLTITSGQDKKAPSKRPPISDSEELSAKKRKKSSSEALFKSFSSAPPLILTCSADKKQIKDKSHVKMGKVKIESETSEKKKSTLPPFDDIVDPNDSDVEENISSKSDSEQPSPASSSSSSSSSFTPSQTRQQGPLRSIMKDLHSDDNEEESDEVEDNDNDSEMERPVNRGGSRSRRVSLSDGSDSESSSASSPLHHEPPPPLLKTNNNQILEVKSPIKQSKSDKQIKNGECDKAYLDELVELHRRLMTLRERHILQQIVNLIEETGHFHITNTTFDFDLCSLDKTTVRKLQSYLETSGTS
Wnt bcat act: activators of Wnt/beta-catenin signaling. Wnt/beta-catenin reporter cell assay, activator, plate reader. AID 743398. 1.2% of 300,000 active. activation, % at 9.35 µM; in the data active = activation above about 30%, passing the limit was not always enough; inconclusive = no clear call, values can overlap the other calls;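 also: 0% = neutral control wells and 100% = positive control wells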
esBAF inh: blocks esBAF chromatin remodeling in mouse ES cells; Bmi1-luciferase knock-in reporter, 24 h; 100% = twice the neutral-well signal; reporter increase, % at 12.5 µM; 2% of 350,000 active; AID 602393; in the data active = activation above about 40%; inconclusive = no clear call, values can overlap the other calls;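 also: 0% = median of the plate's neutral control wells and 100% = double that signal; a rise in the Bmi1 reporter signal indicates esBAF inhibition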
MITF act: activators of MITF-driven TRPM1 promoter activity in SK-MEL-5 cells. 0.75% of 300,000 active. SK-MEL-5 TRPM1-promoter luciferase, 24 h; % of positive control, neutral wells = 0. AID 588334. activation, % at 12.5 µM;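 active = mean activation of at least 80% with every replicate also reaching 80%; inconclusive = mean reaches 80% but some replicate falls short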;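 also: 0% = neutral control wells and 100% = parthenolide positive control wells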
rRNA inh HTS: selective bacterial rRNA inhibition in E. coli; E. coli WT GFP vs humanized-ribosome RFP mutants, fluorescence, 24 h; stronger effect = lower value; DMSO median 0, no signal -100; 1.6% of 350,000 active; GFP signal change (wild-type ribosome), % (concentration not given with the values);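 active = significant combined selectivity score with lowered wild-type GFP, culture density cut under 30%, mutant RFP and density less affected; inactive = any of these conditions unmet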
* hit, by the source's call. This is a sample that favours compounds with a hit; in the whole collection about 3.7% have one here.

What do the screens show for `C=CCSc1nn2c(=O)c3ccccc3nc2s1`?
Wnt bcat act: 52*; esBAF inh: 14

Results for CCCc1noc(-c2ccc(-c3ccccc3)cc2)n1 ?
Wnt bcat act: 39*; esBAF inh: 33

What do the screens show for `COc1ccccc1-c1c(C)oc2c(CN3CCOCC3)c(O)ccc2c1=O`?
AF4-AF9 inh: -2; Wnt bcat act: -1; esBAF inh: -1; MITF act: 3; rRNA inh HTS: -7

What do the screens show for `COc1ccc(/C=N/Nc2ccc(C(=O)O)cc2)c(OC)c1OC`?
AF4-AF9 inh: 1; Wnt bcat act: 13; esBAF inh: 91*; MITF act: 124*; rRNA inh HTS: 1

Results for N/C(=N\OC(=O)c1ccco1)c1cccc([N+](=O)[O-])c1 ?
AF4-AF9 inh: 3; Wnt bcat act: 10; MITF act: 53; rRNA inh HTS: 7

Results for CC(=O)c1c(C)n(C)c2ccc(O)cc12 ?
esBAF inh: -12; MITF act: 7

Results for COc1ccc2nc3oc(C(=O)N4CCCCC4)cc3cc2c1 ?
Wnt bcat act: inconclusive; esBAF inh: inconclusive; MITF act: 84*

What do the screens show for `Nc1nc(SCC(=O)Nc2cccc(Oc3ccccc3)c2)n[nH]1`?
AF4-AF9 inh: -2; MITF act: -1; rRNA inh HTS: -24*

What do the screens show for `Cc1ccc(OCc2cc(C(=O)NCc3ccc(OC(F)(F)F)cc3)no2)cn1`?
AF4-AF9 inh: -4; Wnt bcat act: -3; esBAF inh: 17; MITF act: 7; rRNA inh HTS: -23

Results for OC(COc1ccc(OCc2ccccc2)cc1)CN1CCOCC1 (stereo not drawn) ?
esBAF inh: -1; MITF act: 1; rRNA inh HTS: 8

What do the screens show for `Cn1c2ccccc2c(=O)c2cc(C#CC3(O)CCCCC3)ccc21`?
AF4-AF9 inh: -2; Wnt bcat act: -11; esBAF inh: -63; MITF act: -25; rRNA inh HTS: 5

How did O=C(N/N=C/c1ccco1)c1cc(-c2ccc3ccccc3c2)n[nH]1 do in these assays?
esBAF inh: 60*; MITF act: 8

How did c1cc2c(cc1CNc1ccc(N3CCOCC3)cc1)OCO2 do in these assays?
AF4-AF9 inh: 16; Wnt bcat act: 8; esBAF inh: 69*; MITF act: 75; rRNA inh HTS: -2

Results for CCCN(CCC)c1nc2ccccc2nc1C(C#N)C(=O)OCCOC (stereo not drawn) ?
esBAF inh: -7; MITF act: 91*

Results for CN(C)CCCN(C(=O)c1ccc2c(c1)CCCC2)c1nc2ccc(Cl)cc2s1 ?
AF4-AF9 inh: 27*; MITF act: 20; rRNA inh HTS: -52

What do the screens show for `O=C(NCc1ccccc1)c1ccc(=O)oc1`?
AF4-AF9 inh: -1; Wnt bcat act: 27; rRNA inh HTS: 7

How did Cn1c2ccccc2c2ncn(CCCN3CCOCC3)c(=O)c21 do in these assays?
MITF act: -3

How did Cc1csc(NC(=O)c2cc3ccccc3o2)n1 do in these assays?
AF4-AF9 inh: -9; Wnt bcat act: inconclusive; esBAF inh: -28; MITF act: 7; rRNA inh HTS: -5

Results for CC1C/C(=N\NC(=S)NCc2ccccc2)CC(C)(C)C1 (stereo not drawn) ?
esBAF inh: 2; MITF act: -2

What do the screens show for `CSc1ccccc1NC(=O)c1cc(-c2cccs2)on1`?
Wnt bcat act: 19; esBAF inh: 32; MITF act: 26

Results for COc1ccc2cc3cc(C(=O)NCc4ccco4)oc3nc2c1 ?
Wnt bcat act: 8; MITF act: 18

Results for CCc1nc2ccccc2c(C(=O)OCC(=O)NC2CC2)c1C ?
AF4-AF9 inh: -1; Wnt bcat act: -2; esBAF inh: 8; MITF act: -6; rRNA inh HTS: 8

What do the screens show for `c1ccc(-c2nc3c4ccccc4ccn3c2CN2CCOCC2)cc1`?
AF4-AF9 inh: -11; Wnt bcat act: 49*; esBAF inh: 34; MITF act: 9; rRNA inh HTS: -29*

What do the screens show for `CC(C)(C)c1ccc(C(=O)Nc2cccc(S(=O)(=O)NC3=NCCC3)c2)cc1`?
AF4-AF9 inh: -2; Wnt bcat act: 19; esBAF inh: -11; MITF act: 55; rRNA inh HTS: 1

Results for O=C(CNc1ccc2ccccc2c1)N/N=C/C=C/c1cccc([N+](=O)[O-])c1 ?
AF4-AF9 inh: 2; MITF act: -1; rRNA inh HTS: -15*

How did Cc1ccccc1-c1nc(-c2ccc(NC(=O)c3ccc(Br)o3)cc2)no1 do in these assays?
esBAF inh: 49*; MITF act: 71

How did O=C1c2cnc3nc(SCc4ccc(Cl)cc4)nn3c2CC2c3ccccc3CCN12 (stereo not drawn) do in these assays?
esBAF inh: -7

Results for COc1cc2c(cc1Cl)C(=O)C(F)(c1ccccc1)C(=O)N2 (stereo not drawn) ?
AF4-AF9 inh: -7; Wnt bcat act: 2; rRNA inh HTS: -29*

What do the screens show for `COc1ccc(N/C=C\C(=O)c2ccc(C)cc2)cc1OC`?
AF4-AF9 inh: 3; Wnt bcat act: 6; esBAF inh: 52*; MITF act: 57; rRNA inh HTS: -29

How did Cc1ccc2nc(=O)c(NNc3ccccc3)cnc2c1 do in these assays?
AF4-AF9 inh: 2; Wnt bcat act: inconclusive; MITF act: 72; rRNA inh HTS: 7

Results for CC(=O)N(C)C[C@H]1Oc2ncc(-c3ccccc3C)cc2C(=O)N([C@H](C)CO)C[C@@H]1C ?
AF4-AF9 inh: -2; esBAF inh: -1; rRNA inh HTS: 2

Results for COc1ccc(-c2cn3cc(C(F)(F)F)cc(Cl)c3n2)cc1 ?
AF4-AF9 inh: -3; Wnt bcat act: 7; MITF act: 44; rRNA inh HTS: -15

How did CC(C)c1ccc(NC(=O)c2ccc(Br)o2)cc1 do in these assays?
MITF act: 89*

Results for COC(=O)C1=CN(c2ccc(OC)cc2)C(N)=C(C#N)C1c1ccc(OC)cc1 (stereo not drawn) ?
AF4-AF9 inh: 3; Wnt bcat act: -1; rRNA inh HTS: -27

Screening data (PubChem BioAssay)
